Our source for the activation, Potency and activity change, negative = inhibition values is PubChem BioAssay (Tox21).

SMILES strings stand for the structures. Results filed as inconclusive are left out. Entries that show only a call come without a potency. A number with no mark means an inactive call. Activity calls are given as the source filed them. Unless noted, calls follow the shape of the full dose curve.

D(2) dopamine receptor (Homo sapiens), sequence (P14416 whole entry, looked up): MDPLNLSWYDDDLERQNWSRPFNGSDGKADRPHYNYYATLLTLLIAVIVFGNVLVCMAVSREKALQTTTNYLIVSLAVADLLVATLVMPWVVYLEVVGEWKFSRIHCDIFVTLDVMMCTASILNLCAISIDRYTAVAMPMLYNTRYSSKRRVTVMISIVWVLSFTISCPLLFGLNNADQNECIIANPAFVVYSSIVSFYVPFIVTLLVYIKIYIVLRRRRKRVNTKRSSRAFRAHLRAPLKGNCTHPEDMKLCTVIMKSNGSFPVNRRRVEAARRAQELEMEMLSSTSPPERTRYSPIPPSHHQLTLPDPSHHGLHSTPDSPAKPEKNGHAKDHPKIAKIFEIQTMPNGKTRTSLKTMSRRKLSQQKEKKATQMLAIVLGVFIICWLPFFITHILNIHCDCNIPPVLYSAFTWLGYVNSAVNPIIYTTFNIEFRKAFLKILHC
Beta-2 adrenergic receptor (Homo sapiens), sequence (P07550 whole entry, looked up): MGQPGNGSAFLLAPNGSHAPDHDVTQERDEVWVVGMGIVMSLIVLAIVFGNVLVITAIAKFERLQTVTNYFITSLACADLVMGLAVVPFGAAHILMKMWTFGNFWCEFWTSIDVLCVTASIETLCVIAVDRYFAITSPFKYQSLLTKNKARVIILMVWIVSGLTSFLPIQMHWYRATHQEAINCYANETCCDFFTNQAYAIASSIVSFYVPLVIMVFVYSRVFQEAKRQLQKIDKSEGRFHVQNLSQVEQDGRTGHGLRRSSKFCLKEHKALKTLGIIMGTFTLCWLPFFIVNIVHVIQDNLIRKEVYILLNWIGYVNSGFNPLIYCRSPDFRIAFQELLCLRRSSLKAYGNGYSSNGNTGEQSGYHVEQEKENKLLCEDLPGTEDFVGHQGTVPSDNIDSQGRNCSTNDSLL

The first test has as its target Beta-2 adrenergic receptor (Homo sapiens) (UniProt P07550). Description: Adrenergic beta2 receptor (ADRB2) small molecule agonists, cell-based qHTS assay (AID 1963593). Also: potency is read from the fitted curve at half-maximal effect.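 As to activation: CHO cells stably overexpressing human ADRB2.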 Particulars: CHO-ADRB2 cells, cAMP HTRF, 30 min; series mostly up to 92.4 µM. The gist of the method: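 CHO cells stably over-expressing ADRB2 were plated overnight at 37C, then dosed with compounds plus a stimulation mix containing 100uM IBMX and 25uM Ro-20-1724 for 0.5hr at room temperature. cAMP was measured by HTRF competition, 1hr.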
In general terms: qHTS replaces the single test concentration by a dilution series.
For the compound `Cc1[nH]c(C)c(Cl)c(=O)c1Cl`, the activation was 13.3% [at 19 µM].
Turning to `COc1cc(N)ccc1C`, the Potency entry was “inactive”.
Still for that read-out and setting: as for `NCCCN(CCO)CCO`, the entry is “inactive”; as for `O=Cc1cc(O)ccc1Br`, “inactive”; as for `CC[N+](CC)(CC)CCOC(=O)C(C1CCCC1)C1CCCC1`, “inactive”.
The same measure, in the same setting: for `O=C1CCCCCCCCCCCC(=O)OCCO1` the value was “inactive”; for `CCCCOC(=O)CCCCC(=O)OCCCC`, “inactive”; for `c1cc[c]([Bi]([c]2ccccc2)[c]2ccccc2)cc1`, 1.72 µM (active).
Still for that read-out and setting: for `C=C[Si](OC)(OC)OC` the value was “inactive”; for `CC(CC=O)CCCC(C)(C)O` (stereo unspecified), “inactive”; for `Cc1c(Cl)cccc1Cl`, “inactive”.
Take `CCN1CCC[C@H]1CNC(=O)c1c(OC)ccc(Br)c1OC`: the Potency entry is “inactive”.
Still for that read-out and setting: for `CCCCCCCCCCCCCCCC(=O)OCC` the value was “inactive”.

A further test has as its target D(2) dopamine receptor (Homo sapiens) (UniProt P14416). Description: Dopamine D2 receptor (DRD2) small molecule agonists, cell-based qHTS assay (AID 1963594). Also: nearly all actives have a fitted effect of over 35% in size. To be noted: HEK293-DRD2 cAMP HTRF, agonist mode, 30 min; series mostly up to 92.4 µM. In a few lines: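 HEK293 cells stably expressing human DRD2, pre-treated with PDE inhibitor Ro20-1724 (0.1 mM final) and compound 10 min at room temperature, then stimulated with NKH477 (200nM […]) for 30 min. cAMP read by HTRF (665/620 nm).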
On to `O=C=NCC1CCCC(CN=C=O)C1` (stereo unspecified), for which the Potency entry is “inactive”.
Same read-out and setting: for `Cc1ccc2ccc3cccc4ccc1c2c34` the value was “inactive”; for `CCOc1ccc(NS(=O)(=O)c2ccc(N)cc2)nn1`, “inactive”.
The same measure, in the same setting: for `COC(=O)c1cc(Cl)cc(Cl)c1` the value was “inactive”.
Same read-out and setting: as for `Cc1ccc(-c2ncc(Cl)cc2-c2ccc(S(C)(=O)=O)cc2)cn1`, the entry is “inactive”.
Turning to `Cc1[nH]c(C)c(Cl)c(=O)c1Cl`, the activation is -3.57% [at 19 µM].
On to `CCCNCCC`, for which the Potency result was “inactive”.
As to `COc1cc(N)ccc1C`, the Potency entry was “inactive”.
Regarding `Cc1ccc2c(c1)CCCN2`, the Potency entry is “inactive”.
For the compound `NCCCCCCNCCCCCCN`, the Potency result was “inactive”.
The same measure, in the same setting: for `CC(C)(C)C1CCCCC1=O` (stereo unspecified) the value was “inactive”; for `CC1(C)CC(O)CC(C)(C)N1[O]`, “inactive”.
For `C=CCCCCCCCCCCCCCC`, the activation was -4.33% [at 19 µM].
Consider `CCN1C=CN(C)C1C` (stereo unspecified), for which the Potency result was “inactive”.
For `CC[N+](C)(CC)CCOC(=O)C1c2ccccc2Oc2ccccc21`, the Potency result is “inactive”.
The same measure, in the same setting: for `O=Cc1cc(O)ccc1Br` the value was “inactive”.
On the same count and under the same terms, for `O=CN(CCO)CCO` the value was “inactive”.
The same measure, in the same setting: as for `CCN(C(=O)N(CC)c1ccccc1)c1ccccc1`, the entry is “inactive”; as for `CC/C=C\CC/C=C/CO`, “inactive”.
`Cc1ccccc1N=C(N)Nc1ccccc1C`: the Potency entry was “inactive”.
Consider `C1C2OC2C2C1C1CC2C2OC12` (stereo unspecified), for which the Potency entry was “inactive”.
Still for that read-out and setting: for `CC[N+](CC)(CC)CCOC(=O)C(C1CCCC1)C1CCCC1` the value was “inactive”.
`O=C1CCCCCCCCCCCC(=O)OCCO1`: the Potency result is “inactive”.
For the compound `CCCCOC(=O)CCCCC(=O)OCCCC`, the Potency result was “inactive”.
`c1cc[c]([Bi]([c]2ccccc2)[c]2ccccc2)cc1`: the Potency result is “inactive”.
Still for that read-out and setting: for `C=C[Si](OC)(OC)OC` the value was “inactive”.
Take `Cc1c(Cl)cccc1Cl`: the Potency entry was “inactive”.
Same read-out and setting: as for `CCCCC(CC)COC(=O)c1ccccc1` (stereo unspecified), the entry is “inactive”.
Same read-out and setting: for `CN(C)CCOC(=O)C(c1ccccc1)C1(O)CCCC1` (stereo unspecified) the value was “inactive”; for `CCCCCCCCCCCCCCCC(=O)OCC`, “inactive”.

For the next test the target is unchanged. Description: Dopamine D2 receptor (DRD2) small molecule antagonists, cell-based qHTS assay (AID 1963595; active = well fitted inhibition curve with a large enough effect in the signal ratio in the repeat runs, with a control signal flat; the % refers to the signal ratio; also: potency is read from the fitted curve at half-maximal effect). Particulars: HEK293-DRD2 cAMP HTRF antagonist mode; series mostly up to 92.4 µM. In a few lines:
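Cells were plated and grown for 24 h at 37 °C. Ro20-1724 (0.1 mM final) went in first, then compound for 10 min. NKH477 (200 nM) with quinpirole (12 nM) followed for 30 min at RT, then HTRF detection reagents for 1 h.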
For the compound `O=C=NCC1CCCC(CN=C=O)C1` (stereo unspecified), the Potency result is “inactive”.
Same read-out and setting: for `CC(CCO)CCCC(C)(C)O` (stereo unspecified) the value was “inactive”; for `CCOc1ccc(NS(=O)(=O)c2ccc(N)cc2)nn1`, “inactive”.
Same read-out and setting: as for `COC(=O)c1cc(Cl)cc(Cl)c1`, the entry is “inactive”.
Turning to `Oc1cc2ccccc2c2ccccc12`, the Potency was 30.6 µM (active).
With `Cc1[nH]c(C)c(Cl)c(=O)c1Cl`, the activity change, negative = inhibition was 7.52% [at 18.9 µM].
For the compound `COc1cc(N)ccc1C`, the Potency entry was “inactive”.
Same read-out and setting: as for `Cc1ccc2c(c1)CCCN2`, the entry is “inactive”; as for `NCCCCCCNCCCCCCN`, “inactive”.
Still for that read-out and setting: for `CC(C)(C)C1CCCCC1=O` (stereo unspecified) the value was “inactive”.
The same measure, in the same setting: as for `CN(C)CCOCCO`, the entry is “inactive”; as for `CC1(C)CC(O)CC(C)(C)N1[O]`, “inactive”.
For `C=CCCCCCCCCCCCCCC`, the activity change, negative = inhibition was -4.22% [at 18.9 µM].
In the case of `CCN1C=CN(C)C1C` (stereo unspecified), the Potency entry is “inactive”.
The same measure, in the same setting: as for `CC[N+](C)(CC)CCOC(=O)C1c2ccccc2Oc2ccccc21`, the entry is “inactive”.
On the same count and under the same terms, as for `NCCCN(CCO)CCO`, the entry is “inactive”; as for `O=Cc1cc(O)ccc1Br`, “inactive”.
Still for that read-out and setting: as for `O=CN(CCO)CCO`, the entry is “inactive”.
On to `CCN(C(=O)N(CC)c1ccccc1)c1ccccc1`, for which the Potency result is “inactive”.
On the same count and under the same terms, for `CCC(CC)CO` the value was “inactive”; for `CC/C=C\CC/C=C/CO`, “inactive”; for `Cc1ccccc1N=C(N)Nc1ccccc1C`, “inactive”.
With `C1C2OC2C2C1C1CC2C2OC12` (stereo unspecified), the Potency entry was “inactive”.
The same measure, in the same setting: for `CC[N+](CC)(CC)CCOC(=O)C(C1CCCC1)C1CCCC1` the value was “inactive”.
The same measure, in the same setting: for `O=C1CCCCCCCCCCCC(=O)OCCO1` the value was “inactive”.
The same measure, in the same setting: as for `CCCCOC(=O)CCCCC(=O)OCCCC`, the entry is “inactive”.
For the compound `C=C[Si](OC)(OC)OC`, the Potency result is “inactive”.
Still for that read-out and setting: for `CC(CC=O)CCCC(C)(C)O` (stereo unspecified) the value was “inactive”; for `CCOC(=O)C1=NN(c2ccccc2)C(=O)C1`, “inactive”; for `Cc1c(Cl)cccc1Cl`, “inactive”.
Regarding `O=C1c2cccc3c2[C@H](CCC3)CN1[C@@H]1CN2CCC1CC2`, the Potency result is “inactive”.
Same read-out and setting: as for `CCCCC(CC)COC(=O)c1ccccc1` (stereo unspecified), the entry is “inactive”.
Take `CN(C)CCOC(=O)C(c1ccccc1)C1(O)CCCC1` (stereo unspecified): the Potency entry is “inactive”.
